Laboratory results from PubChem BioAssay (NCATS).
Inconclusive results are not listed. Unmarked numbers belong to inactive results. Calls of active or inactive are those of the source. The call rests on the fitted dose curve; in most records, active means well fitted curve in the direction sought with a large enough effect; inconclusive means small, poorly fitted or top-dose-only effect, or another doubt; inactive means no such curve, though single readings can be large; an effect the other way counts as inactive or inconclusive.

Each compound was assayed against Aldehyde dehydrogenase, mitochondrial (Homo sapiens) (UniProt P05091) (assay: qHTS for Inhibitors of the Aldehyde Dehydrogenase Family (ALDH2) Primary screen (AID 2061308;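 further: plate controls were vehicle for no effect and reference inhibitor for full effect; nearly all actives have a fitted effect of over 55% in size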)). Settings: ALDH2 enzyme inhibition qHTS, 1536-well; series mostly up to 56 µM; activity change, negative = inhibition: at the top concentration.

| Structure (SMILES) | activity change, negative = inhibition | Potency |
| --- | --- | --- |
| COc1ccc(C2Nc3ccccc3C(=O)N2Cc2ccc(C)o2)cc1COc1c(C)cccc1C (stereo not given) | -10.1% |  |
| Clc1ccccc1-c1ccc2ncnc(NCc3ccc4c(c3)OCO4)c2c1 | 9.33% |  |
| Cc1cc(C)n2ncc(C(=O)NC3CCC(C(C)(C)C)CC3)c2n1 (stereo not given) |  | inactive |
| Cc1ccc(-c2ccc(=O)n(CC(=O)NCCCN(C)C)n2)cc1 | 14.1% |  |
| NC(=O)C1CCN(c2nc(-c3ccccc3C(F)(F)F)cs2)CC1 | 13.4% |  |
| Nc1nc(NCC2CCC(CNS(=O)(=O)c3cccc4ccccc34)CC2)nc2ccccc12 (stereo not given) | 53.2% |  |
| O=C1Nc2ccccc2/C1=C\c1cc(Br)c(O)c(Br)c1 | -17.1% |  |
| CCNC(=O)c1ccc(-c2ccc3ncnc(NCc4nccs4)c3c2)o1 | -0.933% |  |
| CCOC(=O)C1CCN(C(=O)C(C)(C)NC(=O)Nc2ccc(Cl)cc2Cl)CC1 | -12.3% |  |
| O=S(=O)(NCc1ccccc1F)c1ccc(O)c2ncccc12 | -12.3% |  |
| COc1ccc(C(=O)Nc2ccc(-c3nc4ccccc4[nH]3)cc2)cc1Br | 0.0703% |  |
| COC(=O)c1ccc2nc(NC3=NC(c4[nH]ncc4Cl)C4=C(CCCC4=O)N3)oc2c1 (stereo not given) | 24.5% |  |
| N#Cc1nc(NCC(F)F)c2ncn(-c3cc(F)cc(F)c3)c2n1 | 6.05% |  |
| N#Cc1nc(Nc2ccc(C(F)(F)F)cc2)nc(NC2CCCC2)n1 | -11.4% |  |
| Cc1ccc(-c2cc(C(=O)Nc3cccc4ccccc34)c3ccccc3n2)cc1C | -3.76% |  |
| COc1ccc(C2Nc3cccc(OC)c3C(=O)N2Cc2ccco2)cc1COc1c(C)cc(NC(C)=O)cc1C (stereo not given) | 2.5% |  |
| Cc1ccnc(NC(=S)NC2CCCN(c3cccc(C(F)(F)F)c3)C2)c1 (stereo not given) | -22.7% |  |
| Nc1nc(NCc2ccc(-c3cccnc3)cc2)c2ccccc2n1 | 10.2% |  |
| COc1cccc(NCc2ccc(O)c3ncccc23)n1 | -11.1% |  |
| NC(=O)C1CCN(c2nc(-c3cccc4ccccc34)cs2)CC1 | 3.76% |  |

| Structure (SMILES) | activity change, negative = inhibition | Potency |
| --- | --- | --- |
| COc1cc(N2CCN(C(=S)Nc3cc(C)cc(C)n3)CC2)cc(C(F)(F)F)c1 | -13% |  |
| CC(=O)Nc1sc2c(c1-c1ccc(C)cc1)CCNC2 | -23.2% |  |
| C/C=C(\C)C(=O)OC1C(C)C2(O)C(C=C(CO)CC3(O)C(=O)C(C)=CC32)C2C(C)(C)C12OC(=O)C(C)C (stereo not given) | -9.39% [at 28 µM] |  |
| COc1ccc2oc(NC3=NC(c4[nH]ncc4Cl)C4=C(CCCC4=O)N3)nc2c1 (stereo not given) |  | inactive |
| CC(=O)Nc1sc2c(c1-c1ccccc1)CCNC2 | -9.88% |  |
| COc1ccc(NS(=O)(=O)c2ccccc2)cc1NS(=O)(=O)c1ccccc1 | 10% |  |
| CSc1ccc(-c2cncc(NC(=O)c3cccs3)c2)cc1 | 8.04% |  |
| COc1ccc(-c2nnc3n2N=C(c2ccccc2OC)CS3)cc1OC | 17.2% |  |
| O=S1(=O)N=C(N2CCOCC2)c2ccccc21 | 6.26% |  |
| N#Cc1nc(NCCCCO)nc(Nc2ccccc2)n1 | 0.703% |  |
| CCN(CC)CCCC(C)n1c(-c2ccccc2)nc2c(N(CCOC)CCOC)nc(C)nc21 (stereo not given) | 5.24% |  |
| O=C1CCCC2=C1C(c1ccncc1Br)N=C(Nc1nc3ccccc3o1)N2 (stereo not given) |  | inactive |
| O=[S+]([O-])(c1ccc2ncsc2c1)N1CCN([S+](=O)([O-])c2c(F)cccc2F)CC1 | -17% |  |
| COC(=O)c1ccccc1NC(=O)c1ccc(C#N)cc1 | 14.2% |  |
| NC(=O)c1ccnc2c(O)cccc12 | -9.79% |  |
| C(=C/c1cccs1)/c1ccncc1 | 18.7% |  |
| C/C=C(\C)C(=O)OC1C[C@@]2(COC(C)=O)O[C@H]2/C=C\[C@@]2(C)O[C@@H]2[C@H]2OC(=O)C(COC(C)=O)=C12 (stereo not given in full) | 5.45% [at 28 µM] |  |
| O=C(Nc1nc(-c2ccccc2)cs1)c1ccncc1NS(=O)(=O)c1cccnc1 | -7.57% |  |
| COc1cc(C(=O)Nc2nc(-c3ccccc3)cs2)ccc1NS(=O)(=O)c1ccc(C)cc1 | 3.14% |  |
| COc1ccc2nc(-c3ccccc3OCc3ccccc3)sc2c1 | 1.65% |  |

These compounds were tested against Retinaldehyde dehydrogenase 3 (Homo sapiens) (UniProt P47895) (assay: qHTS for Inhibitors of the Aldehyde Dehydrogenase Family (ALDH1A3) Primary screen (AID 2061315;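 further: plate controls were DMSO vehicle for no effect and reference inhibitor for full effect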)). Settings: ALDH inhibition qHTS; series mostly up to 56 µM; activity change, negative = inhibition: at the top concentration.

| Structure (SMILES) | activity change, negative = inhibition | Potency |
| --- | --- | --- |
| COc1ccc(C2Nc3ccccc3C(=O)N2Cc2ccc(C)o2)cc1COc1c(C)cccc1C (stereo not given) | -6.49% |  |
| Clc1ccccc1-c1ccc2ncnc(NCc3ccc4c(c3)OCO4)c2c1 | 6.42% |  |
| Cc1cc(C)n2ncc(C(=O)NC3CCC(C(C)(C)C)CC3)c2n1 (stereo not given) |  | inactive |
| Cc1ccc(-c2ccc(=O)n(CC(=O)NCCCN(C)C)n2)cc1 | -3.3% |  |
| NC(=O)C1CCN(c2nc(-c3ccccc3C(F)(F)F)cs2)CC1 | -2.82% |  |
| Nc1nc(NCC2CCC(CNS(=O)(=O)c3cccc4ccccc34)CC2)nc2ccccc12 (stereo not given) | 50.4% |  |
| O=C1Nc2ccccc2/C1=C\c1cc(Br)c(O)c(Br)c1 | -11.1% |  |
| CCNC(=O)c1ccc(-c2ccc3ncnc(NCc4nccs4)c3c2)o1 | -10.5% |  |
| CCOC(=O)C1CCN(C(=O)C(C)(C)NC(=O)Nc2ccc(Cl)cc2Cl)CC1 | -6.85% |  |
| O=S(=O)(NCc1ccccc1F)c1ccc(O)c2ncccc12 | -24.4% |  |
| COc1ccc(C(=O)Nc2ccc(-c3nc4ccccc4[nH]3)cc2)cc1Br | 7.82% |  |
| COC(=O)c1ccc2nc(NC3=NC(c4[nH]ncc4Cl)C4=C(CCCC4=O)N3)oc2c1 (stereo not given) | 21.9% |  |
| N#Cc1nc(NCC(F)F)c2ncn(-c3cc(F)cc(F)c3)c2n1 | 2.98% |  |
| N#Cc1nc(Nc2ccc(C(F)(F)F)cc2)nc(NC2CCCC2)n1 | -15.8% |  |
| Cc1ccc(-c2cc(C(=O)Nc3cccc4ccccc34)c3ccccc3n2)cc1C | 0.649% |  |
| COc1ccc(C2Nc3cccc(OC)c3C(=O)N2Cc2ccco2)cc1COc1c(C)cc(NC(C)=O)cc1C (stereo not given) | -15.7% |  |
| Cc1ccnc(NC(=S)NC2CCCN(c3cccc(C(F)(F)F)c3)C2)c1 (stereo not given) | 13.5% |  |
| Nc1nc(NCc2ccc(-c3cccnc3)cc2)c2ccccc2n1 | 7.07% |  |
| COc1cccc(NCc2ccc(O)c3ncccc23)n1 | -13.9% |  |
| NC(=O)C1CCN(c2nc(-c3cccc4ccccc34)cs2)CC1 | 1.11% |  |

| Structure (SMILES) | activity change, negative = inhibition | Potency |
| --- | --- | --- |
| COc1cc(N2CCN(C(=S)Nc3cc(C)cc(C)n3)CC2)cc(C(F)(F)F)c1 | 14.8% |  |
| CC(=O)Nc1sc2c(c1-c1ccc(C)cc1)CCNC2 | -3.86% |  |
| C/C=C(\C)C(=O)OC1C(C)C2(O)C(C=C(CO)CC3(O)C(=O)C(C)=CC32)C2C(C)(C)C12OC(=O)C(C)C (stereo not given) | 2.68% [at 28 µM] |  |
| COc1ccc2oc(NC3=NC(c4[nH]ncc4Cl)C4=C(CCCC4=O)N3)nc2c1 (stereo not given) | -15.1% |  |
| CC(=O)Nc1sc2c(c1-c1ccccc1)CCNC2 | -11.2% |  |
| COc1ccc(NS(=O)(=O)c2ccccc2)cc1NS(=O)(=O)c1ccccc1 | 5.23% |  |
| CSc1ccc(-c2cncc(NC(=O)c3cccs3)c2)cc1 | -10.8% |  |
| COc1ccc(-c2nnc3n2N=C(c2ccccc2OC)CS3)cc1OC | 2.89% |  |
| O=S1(=O)N=C(N2CCOCC2)c2ccccc21 | -7.66% |  |
| N#Cc1nc(NCCCCO)nc(Nc2ccccc2)n1 | 3.91% |  |
| CCN(CC)CCCC(C)n1c(-c2ccccc2)nc2c(N(CCOC)CCOC)nc(C)nc21 (stereo not given) | 25.8% |  |
| O=C1CCCC2=C1C(c1ccncc1Br)N=C(Nc1nc3ccccc3o1)N2 (stereo not given) |  | inactive |
| O=[S+]([O-])(c1ccc2ncsc2c1)N1CCN([S+](=O)([O-])c2c(F)cccc2F)CC1 | -1.76% |  |
| COC(=O)c1ccccc1NC(=O)c1ccc(C#N)cc1 | -7.96% |  |
| NC(=O)c1ccnc2c(O)cccc12 | 32.4% |  |
| C(=C/c1cccs1)/c1ccncc1 | -7.21% |  |
| C/C=C(\C)C(=O)OC1C[C@@]2(COC(C)=O)O[C@H]2/C=C\[C@@]2(C)O[C@@H]2[C@H]2OC(=O)C(COC(C)=O)=C12 (stereo not given in full) | -6.46% [at 28 µM] |  |
| O=C(Nc1nc(-c2ccccc2)cs1)c1ccncc1NS(=O)(=O)c1cccnc1 | 3.78% |  |
| COc1cc(C(=O)Nc2nc(-c3ccccc3)cs2)ccc1NS(=O)(=O)c1ccc(C)cc1 | 0.0101% |  |
| COc1ccc2nc(-c3ccccc3OCc3ccccc3)sc2c1 | -18.5% |  |
